# Compounds with a hit are over-represented: about 3.5% of the library has one in this group of screens.
# MITF inh: human MITF inhibition, primary screen | O75030 | AlphaScreen MITF homodimerization, bead proximity signal | inhibition, % at 2.6 µM | 0.91% of 650,000 active | AID 1259374; in the data active = inhibition above about 50%
# GPR151 ag: activates the human receptor GPR151; activation, % at 11.2 µM; Q8TDV0; 1% of 650,000 active; PathHunter beta-arrestin GPR151 cells, luminescence; in the data active = activation above about 4.9%
# Target sequence (Q8TDV0 whole entry, looked up): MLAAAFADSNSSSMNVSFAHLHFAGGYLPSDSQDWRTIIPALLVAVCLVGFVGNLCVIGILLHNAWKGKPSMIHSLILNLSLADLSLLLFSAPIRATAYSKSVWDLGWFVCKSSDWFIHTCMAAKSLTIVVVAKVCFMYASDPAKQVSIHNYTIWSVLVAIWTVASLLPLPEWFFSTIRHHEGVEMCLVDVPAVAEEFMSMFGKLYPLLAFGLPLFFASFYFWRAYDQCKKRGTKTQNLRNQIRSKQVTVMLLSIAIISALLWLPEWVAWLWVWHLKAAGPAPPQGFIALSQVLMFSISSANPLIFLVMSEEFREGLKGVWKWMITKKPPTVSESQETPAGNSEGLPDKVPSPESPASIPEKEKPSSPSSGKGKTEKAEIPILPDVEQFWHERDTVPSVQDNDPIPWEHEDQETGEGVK
# FBW7 act: human FBW7 E3 ligase activation, primary screen. AlphaScreen FBW7–phospho-cyclin E peptide binding, activator screen. normalized activity (activation), % at 26.1 µM. 0.13% of 650,000 active. Q969H0; in the data active = normalized activity above about 1.9%;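 note: purified mutant Fbw7 with reduced substrate affinity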
# TEAD-YAP block: TEAD-YAP interaction inhibition | AID 1259422 | 1.4% of 640,000 active | inhibition, % at 9.12 µM | HEK-TIYL cells, TEAD-Gal4/YAP UAS-luciferase luminescence; in the data active = inhibition above about 32%
# Hits are given with their value; – = inactive.
SMILES,MITF inh,GPR151 ag,FBW7 act,TEAD-YAP block
CCOC(=O)c1c(C)[nH]c(C(=O)N/N=C\c2ccc(Br)cc2)c1C,–,–,–,56
Oc1c(C(c2cccs2)N2CCN(c3ccccn3)CC2)ccc2cccnc12 (stereo unspecified),–,–,–,91
O=C(CN1CCOCC1)N/N=C/c1c(O)ccc2ccccc12,–,–,–,36
Cn1c(=NC(=O)c2ccc(Oc3ccccc3)cc2)sc2ccc(Br)cc21,–,–,–,–
CCOC(=O)c1c(NC(=O)CSc2nnc(CNC(=O)c3ccco3)n2-c2cccc(C)c2C)sc2c1CCCCC2,–,–,–,–
CC(=O)c1ccc2c(c1)C1C=CCC1C(C(=O)O)N2 (stereo unspecified),79,–,–,–
CN(C)c1ccc(-c2ccc(OC3CCN(c4ncccn4)CC3)cc2)cn1,–,–,–,48
CC(=O)Nc1ccc(NC(=O)c2cc3c(C)nn(-c4ccccc4)c3s2)cc1,–,–,–,–
C/C(=N\NC(=O)c1nnn(-c2nonc2N)c1CN1CCOCC1)c1cccs1,–,–,–,–
Cc1cc(F)ccc1S(=O)(=O)Nc1cc2c3c(c1)CC(=O)N3CCC2,–,–,–,–
COCCCN1C(=O)C(=O)/C(=C(/O)c2ccccc2)C12C(=O)N(C)c1ccccc12 (stereo unspecified),–,–,–,–
COc1cccc(NC(=O)CSC2=C(C#N)C(c3cccs3)CC(=O)N2)c1 (stereo unspecified),–,–,–,39.6
N#Cc1ccccc1NC(=O)CSc1ccc([N+](=O)[O-])cn1,–,–,–,–
COc1ccc(-c2c3cc(O)c(=O)cc-3oc3cc(O)c(O)cc23)cc1C,109,–,–,–
O=[N+]([O-])c1ccc2nc(SCc3nc4ncccn4c3Br)[nH]c2c1,–,–,–,–
Cc1ccc(O)c(C(=O)CC(=O)c2ccccc2C)c1,–,–,–,–
COc1nc(NCCN(C(C)C)C(C)C)nc(-c2ccccc2)n1,–,–,–,–
c1ccc(-c2cn3c4c(nnc3n2)CCCC4)cc1,–,–,–,44
CCCC(c1nnnn1Cc1ccc(OC)cc1)N1CCN(C)CC1 (stereo unspecified),–,–,–,–
Cc1ccc(S(=O)(=O)Nc2ccccc2C(=O)Nc2nc3c(Cl)cccc3s2)cc1,–,–,–,33
O=C(NC1C2CC3CC(C2)CC1C3)c1ccc(CN2CCC(O)CC2)[nH]c1=O (stereo unspecified),–,–,–,–
C/C(=N\OCc1ccc(Cl)cc1)c1ncc(C(F)(F)F)cc1N1CCOCC1,–,–,–,–
CC1(C)CC(=O)C=C(NNC(=O)c2ccc(O)cc2)C1,–,–,–,–
O=Cc1ccc(-c2ccc(NC3CC3)nc2)cc1,–,–,–,34
CCOC(=O)CSc1ncnc2scc(-c3ccc(F)cc3)c12,–,–,2.4,–
SMILES,MITF inh,GPR151 ag,FBW7 act,TEAD-YAP block
COc1cccc(NC(=O)CNC(=O)c2nn(-c3ccc(OC)c(OC)c3)c(=O)c3ccccc23)c1,–,–,–,34
CCCNc1nc(Nc2cc(OC)c(OC)c(OC)c2)nc2nc[nH]c12,–,–,–,39
Cc1ccc2c(c1)cc1c(=O)n(CC(=O)NCc3ccc(F)cc3)nc(C)n12,–,–,–,–
c1ccc(CNc2ncnc3c2cnn3-c2ccccc2)cc1,–,–,–,–
CCOC(=O)CCN1C(=O)/C(=C/c2cccs2)SC1=S,–,–,–,–
Cc1nc(-c2ccccc2)nc2[nH]c(-c3ccccc3)cc(=O)c12,–,–,–,–
Cc1ccc(C2C3=C(Nc4[nH]c(=O)[nH]c(=O)c42)c2ccccc2C3=O)cc1 (stereo unspecified),–,–,–,39
COc1ccccc1N=c1oc2ccccc2cc1C(=O)Nc1ccc(Cl)cc1Cl,–,–,–,–
Cc1nc2c(ccc3nc(NC(=O)Cc4ccccc4)sc32)s1,–,–,–,–
CCCCC(CC)CNC(=O)c1ccc2c(=O)n(CCOC)c(=O)[nH]c2c1 (stereo unspecified),–,–,–,45.0
CCOC(=O)c1ccc(-n2c(C)cn3c4c(=O)n(C)c(=O)n(C)c4nc23)cc1,–,–,–,–
COc1ccc(N2C(N)=C(C#N)C(c3ccc(OC)c(OC)c3)C3=C2CCCC3=O)cc1 (stereo unspecified),–,–,–,62
Cc1cc(N2CCN(c3ncccn3)CC2)nc2ccc(NC(=O)c3ccncc3)cc12,–,–,–,47.9
O=C(CN1CCCCCCC1)N/N=C/c1ccccc1Cl,–,–,–,–
COc1ccc(CCNc2nnc(Sc3nnnn3-c3ccccc3)s2)cc1OC,–,–,–,54.2
CC(C)(C)c1ccc(C(=O)Nc2cccc(C(=O)O)c2)cc1,–,–,–,83.6
O=C(O)CNC(=O)c1cc2c3c(c1)C1C=CCC1C(c1ccc(F)cc1)N3CC1CC=CC21 (stereo unspecified),73.3,–,–,–
COc1cccc(C(=O)N2CC(=O)Nc3ccccc32)c1,–,–,–,42
